# Assay outcomes: PubChem, National Center for Advancing Translational Sciences (NCATS)
# An excerpt weighted towards active compounds, which were near 2.8% of everything screened.
# Giardia killer: Giardia lamblia killing | Giardia lamblia trophozoite viability | 340,000 tested, 0.15% active | activity change, % at 7.66 µM, hits read low; in the data active = activity change below about -80%; inconclusive = between about -30% and that limit;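 note: parasites exposed to compound for two days anaerobically before the ATP read; % is set by controls: 0 for no effect and ±100 for the full control effect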
#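 Luminescence from cellular ATP indicates surviving trophozoites (100 cells/well) following 48 hrs anaerobic compound treatment at 37 deg C; signal develops 15-30 min at room temperature.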
# DRD3 antagonist: blocks the human D3 dopamine receptor; P35462; D3R cells, DiscoveRx beta-arrestin luminescence, antagonist mode; hits give low values; max response, negative = inhibition, %; 360,000 tested, 2.5% active; AID 652054; in the data active = max response below about -50%; inconclusive = no clear call, values can overlap the other calls; note: % is set by controls: 0 for no effect and ±100 for the full control effect
#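 Cells plated overnight at 1500 cells/well, then exposed to library compounds with dopamine controls for 90 minutes at 37 degrees C. DiscoveRx reagent added for 30–60 minutes at room temperature; luminescence read, quantitative HTS format.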
# B2AR arrestin: beta2AR (human) beta-arrestin recruitment activity; Potency, µM (doses to about 46.1 µM), for the others: top-dose activation, hits mostly activators; beta-arrestin recruitment to beta2AR, cell-based reporter; P07550; 330,000 tested, 0.02% active; active = well fitted activation curve with a large enough effect; inconclusive = small, poorly fitted or top-dose-only effect;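 note: potency is the fitted concentration of half-maximal effect; 0% = DMSO controls and full agonism = EC100 isoproterenol or metaproterenol; nearly all actives have a fitted effect of over 65% in size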
# Target sequence (P07550 whole entry, looked up): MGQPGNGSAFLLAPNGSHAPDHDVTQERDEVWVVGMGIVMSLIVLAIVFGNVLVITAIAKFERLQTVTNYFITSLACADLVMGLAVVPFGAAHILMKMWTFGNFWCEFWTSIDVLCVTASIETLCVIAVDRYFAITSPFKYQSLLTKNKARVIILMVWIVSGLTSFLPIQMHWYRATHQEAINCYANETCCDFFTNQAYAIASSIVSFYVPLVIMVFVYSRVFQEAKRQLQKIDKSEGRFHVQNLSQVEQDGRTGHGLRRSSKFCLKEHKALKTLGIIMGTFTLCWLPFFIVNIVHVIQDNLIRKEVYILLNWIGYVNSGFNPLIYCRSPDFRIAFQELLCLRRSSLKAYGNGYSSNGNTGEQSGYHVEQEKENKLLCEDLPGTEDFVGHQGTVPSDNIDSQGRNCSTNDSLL
# DRD3 agonist: activates the human D3 dopamine receptor; P35462; D3R DiscoveRx beta-arrestin cells, luminescence, 90 min; max activation, %; 410,000 tested, 0.58% active; in the data active = max activation above about 30%; note: 0% is about no effect
#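 Cells at 1500/well, incubated overnight, then treated with pinned compounds (dopamine as control) for 90 min at 37 degrees C. DiscoveRx reagent added for 30 - 60 minutes at room temperature; luminescence read.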
# An asterisk follows results filed as active; u = inconclusive; x = no result given; ! = not active in a repeat.
SMILES,Giardia killer,DRD3 antagonist,B2AR arrestin,DRD3 agonist
CC(=O)O[C@@H]1[C@@H](O)CN[C@@H]1Cc1ccccc1,-82.5*,x,x,x
Cc1ccnc(NC(=O)CCC2COc3ccccc3O2)c1 (stereo not drawn),-1.2,-15.6,-0.1%,-2.1
Cc1ccc(S(=O)(=O)CCC(=O)c2ccc(O)cc2O)cc1,-17.6,-59.1*,-0.4%,4.7
Cc1ccc(C(=O)n2c(N)nc3ccccc32)cc1,-81.5*,20.4,-0.4%,4.9
CC1CC(C)CN(CCCNC(=O)c2ccc3nc(N4CCOCC4)sc3c2)C1 (stereo not drawn),-25.4,-62.8*,-0.2%,-16.6
Cc1ccc(S(=O)(=O)N2CCN(c3nc(-c4cccs4)nc4ccccc34)CC2)c(C)c1,4.2,x,x,x
O=C1C(Cl)=C(N2CCC(C(=O)O)CC2)C(=O)c2ccccc21,18.0,-53.3*,0.3%,-6.5
O=C(Nc1cccc(Cl)c1)NC1CCN(C2CCCCC2)C1 (stereo not drawn),-7.5,-103.4*,-0.3%,-18.2
CCOC(=O)[C@@](C)(N)Cc1ccc(O)c(O)c1,x,x,x,2.0
O=C(COc1ccc(F)cc1)Nc1ccc(C(=O)OCc2cc(=O)n3nc(C4CC4)sc3n2)cc1,x,x,x,1.4
CCN1/C(=C/C(C)=C/c2sc3ccccc3[n+]2CC)Sc2ccccc21,-5.9,-58.9*!,-0.1%,-9.1
O=C(NCc1ccccc1)C(CCc1ccccc1)n1c(=O)c(-c2cc3ccccc3[nH]2)nc2ccccc21 (stereo not drawn),x,20.9,x,8.5
O=C(CN1CCC(C(=O)c2ccc(F)cc2)CC1)Nc1ccccc1,8.8,-80.5*,0.0%,-27.6
OC(COc1ccc2c(c1)OCO2)CN1CCc2ccccc2C1 (stereo not drawn),6.8,-78.1*,0.2%,-34.9
O=C(COCCOCCOCC(=O)Nc1c(I)cc(I)c(C(=O)O)c1I)Nc1c(I)cc(I)c(C(=O)O)c1I,x,x,x,-18.3
COC(=O)c1sc2nc(C)cc(C)c2c1N,12.8,24.4,0.0%,-4.9
COc1ccc(C(CNC(=O)CSc2ccc(Br)cc2)N2CCOCC2)cc1 (stereo not drawn),0.1,-15.0,0.1%,-17.2
COc1cc(C2C(C(=O)c3ccco3)=C(O)C(=O)N2c2cc(C)on2)cc(Br)c1O (stereo not drawn),-1.9,-72.8*,-0.1%,-13.2
CCNC(=S)NCCN1CCCCC1,-19.4,-7.8,-0.6%,-2.7
CSc1ccc(CN2CCC(Cc3ccccc3)CC2)cc1,46.5,-55.9*,-4.2%,-21.1
CCCS(=O)(=O)N1CCCC(C(=O)NCCc2ccc(Cl)cc2)C1 (stereo not drawn),6.5,-63.1*,0.0%,-7.6
CCCOC(=O)c1cc(O)c(O)c(O)c1,x,x,x,10.0
CC(C)n1cc(C(=O)c2cc(Br)ccc2O)cc(C#N)c1=O,-12.8,-67.0*,0.0%,6.4
O=C1C(=O)C(c2ccc(O)cc2O)Oc2cc(O)cc(O)c21 (stereo not drawn),9.0,x,x,x
CNc1ncnc2c1ncn2[C@H]1CN(Cc2cccc3ccccc23)C[C@@H](CO)O1,x,25.4,x,110.8*
SMILES,Giardia killer,DRD3 antagonist,B2AR arrestin,DRD3 agonist
CC1CCN(S(=O)(=O)c2ccc3c(c2)N(CC(=O)NCCCN2CCCC(C)C2)C(=O)CO3)CC1 (stereo not drawn),-0.8,-89.0*,0.3%,-17.8
Cc1cc(C)nc(SCc2csc(-c3ccccc3)n2)n1,-3.5,u,1.0%,-1.7
CCC(O)c1nc2ccccc2n1CCOc1cc(C)cc(C)c1 (stereo not drawn),x,x,x,8.7
COc1ccc(NC(=O)c2cc(Br)ccc2Cl)c([N+](=O)[O-])c1,-6.8,-6.1,0.4%,-1.4
COc1ccc(CN2CCN(c3ccccc3OC)CC2)c(OC)c1,-26.7,-100.4*,-0.7%,-4.6
CCOc1ccccc1CN1CCN(Cc2c[nH]c3ccccc23)CC1CCO (stereo not drawn),-18.0,-6.4,-0.8%,-3.1
CCCCCn1c(=O)[nH]c2cc(C(=O)N3CCN(c4cccc(C(F)(F)F)c4)CC3)ccc2c1=O,x,x,x,2.3
Cc1ccc(S(=O)(=O)/N=C2/C=C(Sc3ncn[nH]3)C(=O)c3ccccc32)cc1,-17.5,-104.1*,-0.8%,-22.4
Nc1ncc(S(=O)(=O)NCc2ccccc2)cn1,x,x,x,13.3
CC1Cc2ccccc2N1CC(=O)Nc1ccc2c(c1)OCCCO2 (stereo not drawn),-1.8,-1.5,-0.7%,67.4*
CCn1c(-c2cc(Br)cc(OC)c2O)nc2cc(S(=O)(=O)N(C)C)ccc21,4.0,-5.2,0.0%,36.6*
COc1cc(C2C(C(=O)c3ccc(C)o3)=C(O)C(=O)N2c2cc(C)on2)cc(Br)c1O (stereo not drawn),-22.7,-57.3*,-0.1%,0.4
Cc1ccc2[nH]c(=O)c(CN(CCCO)S(=O)(=O)c3cccc4nsnc34)cc2c1,2.7,-145.3*,-1.0%,8.9
COc1cc(NC(=O)CN2CCN(c3ccccc3F)CC2)c(C)cc1[N+](=O)[O-],18.3,1.3,0.0%,-0.1
C/C(=C(\CCOC(=O)c1ccccc1)SS/C(CCOC(=O)c1ccccc1)=C(/C)N(C=O)Cc1cnc(C)nc1N)N(C=O)Cc1cnc(C)nc1N,x,x,x,-1.8
O=Cc1s/c(=N\S(=O)(=O)c2ccccc2)n(CCCCl)c1Cl,-2.5,-119.7*,0.0%,-23.7
COc1cc(C)c(Cl)cc1S(=O)(=O)NCCc1c(C)[nH]c2ccccc12,x,x,x,0.6
COc1ccc(OC)c(CN2CCCCCC2)c1,19.1,-0.4,-0.4%,-8.6
COc1ccc(C2c3[nH]c4ccc(OC)cc4c3CCN2C(=O)Nc2ccccc2)cc1 (stereo not drawn),x,x,x,-18.0
O=S(=O)(N/N=C/c1c(F)cccc1Cl)c1ccccc1,-10.8,-19.8,-0.1%,-3.3
O=C(NC12CC3CC(CC(C3)C1)C2)c1ccc([N+](=O)[O-])o1,-93.2*,-5.8,0.1%,4.4
CN1CCCN(C(c2ccccc2)c2ccc(Cl)cc2)CC1 (stereo not drawn),11.9,-112.9*,-0.3%,-85.0
COC(=O)c1ccc(C)c(NS(=O)(=O)c2ccc(OC)c(OC)c2)c1,60.2,-70.0*,0.0%,-7.3
CN1c2ccc([N+](=O)[O-])cc2N(C)C1(C)c1ccccc1 (stereo not drawn),-5.2,-62.1*,0.1%,-20.2
COc1ccc(C2C=C(c3ccccc3)Nc3nc(NC(=O)c4cccc([N+](=O)[O-])c4)nn32)cc1 (stereo not drawn),x,x,x,3.8
SMILES,Giardia killer,DRD3 antagonist,B2AR arrestin,DRD3 agonist
Cc1ccc(SC(CC(=O)c2ccc(F)cc2)C(=O)O)cc1 (stereo not drawn),-8.9,0.0,0.3%,-1.4
COc1cccc(CNC(=O)c2ccc3nc(N4CCCCC4)sc3c2)c1OC,x,x,x,2.4
CCCS(=O)(=O)c1c(S(=O)(=O)CCC)c2cc(C(C)(C)C)ccn2c1C(=O)c1ccc(C)cc1,x,x,x,0.1
COc1cccc2cc(C(=O)OCC(=O)NC3CCCC(C)C3C)c(=O)oc12 (stereo not drawn),10.2,-8.8,-1.1%,81.6*
CC(C)C[C@H]1CN([C@@H](Cc2ccccc2)CN2CCC[C@H]2CN2C(=O)C(=O)NC[C@@H]2Cc2ccccc2)C(=O)C(=O)N1CCc1ccccc1,x,17.1,x,4.0
COc1ccc(CNC(=O)c2cc3c(=O)n(C)c4ccccc4c3n2C)c(OC)c1,x,x,x,6.3
COc1ccc(Sc2ccc(-c3nc4cnccn4c3NC3CCCCC3)cc2OC)cc1,8.6,48.5,0.1%,45.8*
COc1ccc(NC(=O)NCCCN2CCN(c3ccccc3F)CC2)cc1,5.3,u,-1.1%,33.9*
CCc1ccc(NC(=O)Cn2cc(S(=O)(=O)c3ccc(F)cc3)c(=O)c3cc(OC)ccc32)cc1,x,x,x,0.7
O=C(CN(Cc1ccccc1F)S(=O)(=O)c1ccc(Cl)cc1)NCCC1=CCCCC1,20.2,19.0,-0.2%,7.9
Cc1nc(-c2ccccc2)sc1CCNC(=O)c1ccco1,x,x,x,-3.2
CCCCN(C=O)c1c(CC)nc2ccc(C(=O)NCc3ccccc3OC)cn12,x,-50.8*,x,1.9
